KB-3-1 cytotox: KB-3-1 parental cell cytotoxicity; KB-3-1 viability, CellTiter-Glo ATP luminescence, 72 h; Potency, µM (highest dose often 46.1 µM), hits mostly cytotoxic; 1.4% of 400,000 active; also: % is scaled to controls: 0 for no effect and ±100 for the full control effect; nearly all actives have a fitted effect of over 60% in size
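Luminescent ATP read-out (CellTiter-Glo) measures survival of drug-naive KB-3-1 cells after 72 h compound exposure at 37 °C. Titration series was screened from lowest to highest concentration, with DMSO vehicle plates as background controls.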
KB-V1 MDR tox: kills drug-selected multidrug resistant KB-V1 cells; KB-V1 MDR cells viability, CellTiter-Glo, 72 h; Potency, µM (titrated, usually from 46.1 µM), hits mostly cytotoxic; 3.4% of 400,000 active; AID 1347076; also: % is scaled to controls: 0 for no effect and ±100 for the full control effect; nearly all actives have a fitted effect of over 60% in size
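Readout: CellTiter-Glo luminescence, 10 min after addition. Cells: KB-V1 MDR subline, 72 h at 37 degrees C with compound. Analysis: corrected, normalized data fitted to concentration-effect curves.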
SW480 rerep: DNA re-replication induction in SW480 cells | SW480 DNA re-replication, Hoechst DNA content imaging, 48 h | Potency, µM (highest dose often 46.1 µM), without a hit: at the highest dose re-replication activation, hits mostly activators | 1.8% of 340,000 active; also: % of control where 0% means no effect; nearly all actives have a fitted effect of over 55% in size
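DNA re-replication was detected as more nuclei of elevated Hoechst intensity after 48 hr exposure to compound (23 nL pinned per well of 250 cells).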
MCF10A rereplic: induces DNA re-replication in MCF 10a normal breast cells | MCF 10A DNA re-replication, Hoechst nuclear intensity, 48 h | Potency, µM (titrated, usually from 46.1 µM), for the others: at the highest dose activity, positive = re-replication, most hits filed as activators | 2.9% of 350,000 active; also: % of control where 0% means no effect; nearly all actives have a fitted effect of over 50% in size
ALOX12 inh: blocks human arachidonate 12S-lipoxygenase; Potency, µM (top dose mostly 108 µM), without a hit: at the highest dose activity change, negative = inhibition, most hits filed as inhibitors; P18054; purified 12hLO, xylenol orange hydroperoxide absorbance; AID 1671190; 1.1% of 580,000 active; also: % is scaled to controls: 0 for no effect and ±100 for the full control effect
Target sequence (P18054 whole entry, looked up): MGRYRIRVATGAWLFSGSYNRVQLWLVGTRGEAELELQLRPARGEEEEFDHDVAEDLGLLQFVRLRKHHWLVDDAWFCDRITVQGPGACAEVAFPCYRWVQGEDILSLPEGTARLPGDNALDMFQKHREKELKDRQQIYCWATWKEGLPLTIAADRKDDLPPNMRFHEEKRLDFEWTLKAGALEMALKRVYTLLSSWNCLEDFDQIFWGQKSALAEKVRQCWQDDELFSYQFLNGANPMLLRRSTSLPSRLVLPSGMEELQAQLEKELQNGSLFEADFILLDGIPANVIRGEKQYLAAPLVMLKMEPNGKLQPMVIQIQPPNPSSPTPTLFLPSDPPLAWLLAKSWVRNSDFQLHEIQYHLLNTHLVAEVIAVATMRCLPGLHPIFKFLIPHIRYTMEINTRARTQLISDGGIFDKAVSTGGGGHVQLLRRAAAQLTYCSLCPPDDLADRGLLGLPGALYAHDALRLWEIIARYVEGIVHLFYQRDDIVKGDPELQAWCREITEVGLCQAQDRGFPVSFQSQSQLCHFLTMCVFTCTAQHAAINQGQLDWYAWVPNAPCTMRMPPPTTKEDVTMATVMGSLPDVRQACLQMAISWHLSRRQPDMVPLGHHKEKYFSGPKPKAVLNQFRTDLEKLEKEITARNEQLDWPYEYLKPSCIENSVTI
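Hydroperoxide product was detected by ferrous iron/xylenol orange as the 573 to 405 nm absorbance ratio. Arachidonic acid at 40 uM (final) was turned over for 30 min at room temperature by 150 nM human 12hLO, pH 7.0 Hepes buffer, after 15 min compound preincubation.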
PINK1 modulator: modulators of PINK1 expression; PINK1 immunofluorescence, high-content cytometry, 24 h; 0.2% of 410,000 active; Potency, µM (top dose mostly 76.6 µM), for inactives: at the highest dose activation (PINK1 increase), hits mostly activators; AID 624263; active = well fitted activation curve with a large enough effect; inconclusive = small, poorly fitted or top-dose-only effect; cell line not stated here; also: % of control where 0% means no effect; nearly all actives have a fitted effect of over 65% in size
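Measures PINK1 amount and localization on or inside mitochondria by immunofluorescence. Stable cells get compounds at 5 concentrations for 24 hours before fixation and staining; CCCP controls included.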
Numbers without * were called inactive; i = inactive; ? = inconclusive; . = not tested or not shown; [ ] = another dose, or the depositor's remark. A selection: hits, their analogues and other compounds. The true share with any hit is near 5.8%. Unless noted, calls follow the shape of the dose curve; as a rule, active = well fitted curve in the direction sought with a large enough effect; inconclusive = small, poorly fitted or top-dose-only effect, or another doubt; inactive = no such curve, though single readings can be large; an effect the other way counts as inactive or inconclusive. Potency is read from the fitted curve at half-maximal effect.

SMILES	KB-3-1 cytotox	KB-V1 MDR tox	SW480 rerep	MCF10A rereplic	ALOX12 inh	PINK1 modulator
CN(CC(=O)Nc1ccc(N2CCOCC2)cc1)C(=O)CCc1cc(C(C)(C)C)c(O)c(C(C)(C)C)c1	i	3.7µM*	2%	19%	-11%	0%
Cc1noc(C)c1COc1ccccc1C(=O)N1CCN(S(=O)(=O)c2ccccc2F)CC1	i	?	2%	2%	-1%	-5%
Cc1cccc(CSCC(=O)N2CCCC2)c1	.	.	.	.	1%	.
O=c1oc2c(CN3CCN(CCO)CC3)c(O)ccc2cc1-c1ccccn1	i	?	6.5µM*	8.2µM*	?	-2%
COc1ccc(Cl)cc1NC(=S)N(CCCN1CCOCC1)Cc1cn(C)c2ccccc12	?	i	23µM*	?	-3%	0%
COc1ccc(Nc2c(-c3ccc(C)o3)nc3cc(C)ccn23)cc1	23µM*	i	.	.	?	1%
COC(=O)C1=C(C)N(Cc2ccc(Cl)cc2)C(=S)NC1c1ccc(OC)cc1 (stereo unspecified)	.	.	.	.	40µM*	.
O=C(CN1CCCCCC1)Nc1cccc(Br)c1	i	?	-1%	1%	2%	3%
Clc1ccc(C(Cn2ccnc2)OCc2c(Cl)cccc2Cl)c(Cl)c1 (stereo unspecified)	i	?	?	4.6µM*	-16%	8%
C/C(=N\NC(=O)CNc1cccc(Cl)c1C)c1cccs1	i	i	18µM*	20%	-13%	-3%
Cc1cc(C(=O)C(C)OC(=O)c2ccc(NC(=O)CC#N)cc2)c(C)n1-c1ccc(OC(F)F)cc1 (stereo unspecified)	2.9µM*	18µM*	22%	6%	468%	-2%
O=S(=O)(Nc1nc2ccccc2nc1NCCc1ccccc1)c1ccc(F)cc1	.	.	.	.	14%	.
O=[N+]([O-])c1ccc2[nH]c3c(c2c1)CCCC3	i	?	2%	3%	-25%	6%
O=C(NC(NC(=S)Nc1cccc(Cl)c1)C(Cl)(Cl)Cl)OCc1ccccc1 (stereo unspecified)	i	?	?	17%	?	7.9µM*
CCCN1C(=O)/C(=C/c2c(NCCCOCC)nc3c(C)cccn3c2=O)SC1=S	i	i	1%	8%	-7%	16%
Cc1cccc(N2CCN(C(=O)c3ccc4[nH]c(C)c(C)c4c3)CC2)c1C	26µM*	2.3µM*	3.3µM*	2.3µM*	-18%	9%
O=C(Nc1ccc2c(c1)CCC2)N1CCC2(CC1)OCCO2	.	.	.	.	-2%	.
O=C(c1ccc2nc[nH]c2c1)N1CCN(c2cccc(C(F)(F)F)c2)CC1	i	i	?	0%	361%	0%
Cc1nn(-c2ccccc2)c(C)c1C(=O)Nc1nnc(-c2ccco2)o1	?	5.8µM*	?	10%	0%	2%
Cc1ccc(OCC(=O)Nc2ccc3c(C)cc(=O)oc3c2)cc1C	.	.	.	.	5%	.
CCc1c(C)sc(NC(=O)CCc2ccc(OC)cc2)c1C(N)=O	i	21µM*	0%	-5%	30%	12%
CC(=O)c1ccc(NC(=O)C(=O)c2c[nH]c3ccccc23)cc1	.	.	.	.	50%	.
CNC(=S)Nc1ccc(-c2nc3ccc(C)cc3s2)cc1	i	i	?	22µM*	?	3%
CCOC(=O)c1cc(-c2csc(Nc3c(C)cc(C)cc3C)n2)on1	?	?	2%[9.22 µM]	?	20µM*	-2%
Cc1ccc(-c2cc(C(F)(F)F)n3nc(C(=O)N4CCN5CCCC5C4)cc3n2)cc1 (stereo unspecified)	i	i	?	?	-9%	4%
SMILES	KB-3-1 cytotox	KB-V1 MDR tox	SW480 rerep	MCF10A rereplic	ALOX12 inh	PINK1 modulator
CNC(=O)c1ccsc1NC(=O)c1sc2ccccc2c1Cl	i	i	?	29µM*	-26%	3%
N#CC1(C(=O)NCC2(c3ccccc3)CCCCC2)CCCCC1	.	.	.	.	1%	.
CC1(C)CC(CC(=O)N2CCCC2)(c2ccc(Cl)cc2)CCO1 (stereo unspecified)	.	.	.	.	-1%	.
O=C1CC(c2cccc([N+](=O)[O-])c2)c2c(ccc3ccccc23)N1 (stereo unspecified)	?	5.8µM*	?	?	14%	-1%
CC(=O)c1cccc(NC(=S)NC(=O)c2ccccc2Br)c1	i	21µM*	-3%	9%	?	2%
Cc1ccc(S(=O)(=O)NCc2ccc(C(=O)N3CCc4ccccc4C3)cc2)cc1	i	4.6µM*	11%	16%	-2%	-2%
CCOc1cc2nc(-c3ccc(OC)c(OC)c3)nc(NCCCN3CCOCC3)c2cc1OC	i	?	?	12µM*	0%	3%
O=C(N/N=C/c1cccc2cccnc12)c1ccccc1O	?	?	?	?	0%	0%
CC/C=C\CCOC(=O)C(C)C	.	.	.	.	6%	.
O=C(NCC(c1ccco1)N1CCc2ccccc21)C(=O)Nc1ccc(F)cc1F (stereo unspecified)	4.6µM*	4.1µM*	?	4.1µM*	?	?
CCn1c(SCC(=O)Nc2ccc3c(c2)OCO3)nc2c(-c3ccc(C)cc3)csc2c1=O	.	.	.	.	2%	.
COc1ccc(NC(=O)CN2c3cccc4cccc(c34)S2(=O)=O)c(OC)c1	i	i	12%	-11%	25%	-2%[38.3 µM]
COc1ccc(C(=O)Nc2nnc(C3=COCCO3)o2)cc1	i	i	18%	3%	0%	1%
COc1cc(/C=N/NC(=O)c2ccc(CN3c4cccc5cccc(c45)S3(=O)=O)cc2)cc(OC)c1O	i	i	17%	16µM*	-6%	6%
OC(CCCN1CCCCC1)(c1ccccc1)c1ccc(C(F)(F)F)cc1 (stereo unspecified)	i	i	?	21µM*	-8%	5%
Cc1cccc(Nc2nc(N)nc(CN3CCN(Cc4ccc5c(c4)OCO5)CC3)n2)c1	i	15µM*	-1%	8%	1%	3%[38.3 µM]
COc1ccccc1N1CCN(C(=O)c2ccc3[nH]c(C)c(C)c3c2)CC1	1.6µM*	4.6µM*	2.3µM*	?	0%	1%
CCOC(=O)COc1ccc2c(C)c(C)c(=O)oc2c1C	.	.	.	.	-19%	.
CC1CCCN(S(=O)(=O)c2ccc3c(c2)n(C)c(=O)c(=O)n3C)C1 (stereo unspecified)	i	i	-3%	14%	26%	4%
CCOc1ccccc1CN1CCCN(Cc2ccncc2)C(c2ccccc2)CC(=O)NCC1 (stereo unspecified)	.	.	.	.	63%	.
Cc1ccc(-c2cc3ccccn3c2C=O)cc1C	.	.	.	.	16µM*	.
